{"source": "PubChem BioAssay (NCATS)", "note": "Records with an inconclusive call do not appear. Activity calls are given as the source filed them. Calls follow the shape of the dose curve; as a rule, active = well fitted inhibition curve with a large enough effect; inconclusive = small, poorly fitted or top-dose-only effect; inactive = no such curve, though single readings can be large or run the other way. % is scaled to controls: 0 for no effect and ±100 for the full control effect.", "data": [{"assay": "Primary qHTS for small molecule stabilizers of the endoplasmic reticulum resident proteome: Secreted ER Calcium Modulated Protein (SERCaMP) assay (AID 1508630)", "details": "SH-SY5Y GLuc-SERCaMP (Gaussia luciferase released on ER calcium loss) secretion, thapsigargin, luminescence; series mostly up to 38.4 µM; activity change, negative = inhibition: at the top concentration", "from_the_text": "Assay Provider: Brandon K. Harvey Ph.D.\nNational Institute on Drug Abuse, National Institutes of Health, Baltimore, MD\nEndoplasmic reticulum (ER) dysregulation is associated with human pathologies including neurodegenerative, cardiovascular, muscular, and diabetic conditions. Maintenance of ER calcium is critical for functions of the ER and its depletion can lead to loss of ER resident proteins, in a process termed exodosis. Therapeutic compounds capable of attenuating the redistribution of ER proteins under pathological conditions may slow or stop disease progression. To identify such compounds, we performed a quantitative high-throughput screen (qHTS) using the SERCaMP assay, which monitors secretion of ER resident proteins triggered by calcium depletion.\nSERCaMP was initially developed as a reporter of ER calcium homeostasis using a Gaussia luciferase with a modified signal peptide and carboxy-terminus (GLuc-SERCaMP), modifications that confer secretion of the reporter in response to ER calcium depletion (Henderson et al., 2014). The assay was used to screen 9,501 compounds, including a collection of drugs approved by the FDA (US), EMA (EU), NHI (Japan), and HC (Canada) regulatory agencies (Huang et al., 2011). Since the SERCaMP reporter reflects the exodosis phenomenon (Trychta et al., 2018a), compounds identified in the screen have the potential to prevent exodosis by different mechanisms such as stabilizing ER calcium or augmenting ERS retrieval.\n1. Henderson, M.J., Wires, E.S., Trychta, K.A., Richie, C.T., and Harvey, B.K. (2014). SERCaMP: a carboxy-terminal protein modification that enables monitoring of ER calcium homeostasis. Mol Biol Cell 25, 2828-2839.\n2. Huang, R., Southall, N., Wang, Y., Yasgar, A., Shinn, P., Jadhav, A., Nguyen, D.T., and Austin, C.P. (2011). The NCGC pharmaceutical collection: a comprehensive resource of clinically approved drugs enabling repurposing and chemical genomics. Sci Transl Med 3, 80ps16.\n3. Trychta, K.A., Back, S., Henderson, M.J., and Harvey, B.K. (2018a). KDEL Receptors Are Differentially Regulated to Maintain the ER Proteome under Calcium Deficiency. Cell Rep 25, 1829-1840 e1826.\nSEQUENCE No. (1, 2, 3, etc.); […] (e.g., Cells, Incubation, Reagent, etc.); VALUE and DESCRIPTION.\n1; Reagent; 5 uL; 1000 SH-SY5Y cells per wells\n3; Compound; 23 nL; Control inhibitor / compound library\n5; Reagent; 100 nM; Thapsigargin\n7; Reagent; 1 uL; 0.5x coelenterazine\n8; Detection; Luminescence; ViewLux imaging system\nNOTES (numbers refer to sequence above)\n1; SH-SY5Y human neuroblastoma cells stably expressing GLuc-SERCaMP (SH-SY5Y-GLuc-ASARTDL) cells were seeded in 1,536 well white tissue culture treated plates (Corning, Cat# 7464) in DMEM-high glucose-sodium pyruvate (ThermoFisher Scientific, Cat #10569) supplemented with 10% bovine growth serum (Hyclone), 10 U/ml penicillin (Gibco), 10 ug/ml streptomycin (Gibco), and 20 mM HEPES.\n2; Assay plates were incubated for 5 hour at 37C in a humidified incubator containing 5% CO2.\n3; qHTS libraries (23 nl, final concentrations of 1.53 uM, 7.67 uM, 38.3 uM) or controls (neutral control: DMSO, positive control: dantrolene) were added using a Kalypsis pin-tool Robotic System equipped with 1536 pinheads.\n4; Cells were then incubated for 16 hours at 37C, 5% CO2.\n5; Thapsigargin was added at 100 nM to deplete ER calcium stores.\n6; Cells were incubated for 4 hour (37 °C, 5% CO2)\n7; Gaussia luciferase in the medium was measured by adding 1 ul of 0.5x coelenterazine (final concentration 0.07x) prepared in Gaussia Luciferase Glow Assay Buffer (Pierce), without addition of the Cell Lysis Buffer Reagent.\n8; Luminescence was measured using a ViewLux […] CCD imaging system (Perkin Elmer) equipped with clear filters. […] The same controls were also used for the calculation of the Z' factor, a measure of assay quality control, as previously described (Zhang et al., 1999). […]", "values": [{"smiles": "O=P1(NCCCl)OCCCN1CCCl", "note": "(stereo not given)", "activity change, negative = inhibition": "-12.7% (inactive)"}, {"smiles": "C#CCOC(C(=O)OCCN(C)C)(c1ccccc1)c1ccccc1", "activity change, negative = inhibition": "-27.4% (inactive)"}, {"smiles": "NCCc1cc(O)c(O)cc1O", "activity change, negative = inhibition": "-33.7% (inactive)"}, {"smiles": "Oc1ccccc1-c1ccccc1", "activity change, negative = inhibition": "13.6% (inactive)"}, {"smiles": "C=CCN1CC[C@]23c4c5ccc(O)c4O[C@H]2C(=O)CC[C@@]3(O)[C@H]1C5", "activity change, negative = inhibition": "-22.8% (inactive)"}, {"smiles": "NN=C(N)N", "outcome": "inactive"}, {"smiles": "O=c1[nH]c2ccccc2n1CCCN1CCC(n2c(=O)[nH]c3cc(Cl)ccc32)CC1", "activity change, negative = inhibition": "83.7% (inactive)"}, {"smiles": "c1ccc(C2CC2)c(OCC2=NCCN2)c1", "outcome": "inactive"}, {"smiles": "N[C@@H](Cc1ccc(Oc2cc(I)c(O)c(I)c2)c(I)c1)C(=O)O", "activity change, negative = inhibition": "-9.63% (inactive)"}, {"smiles": "O=C(O)c1ccc2[nH]cc(CCCCN3CC=C(c4ccccc4)CC3)c2c1", "activity change, negative = inhibition": "-3.5% (inactive)"}, {"smiles": "NP(N)(=O)NC(=O)c1ccc(F)cc1", "outcome": "inactive"}, {"smiles": "O=[N+]([O-])c1cc([As](=O)(O)O)ccc1O", "activity change, negative = inhibition": "-18.8% (inactive)"}, {"smiles": "Clc1ccc(CCC(Cn2ccnc2)Sc2c(Cl)cccc2Cl)cc1", "note": "(stereo not given)", "activity change, negative = inhibition": "-36.1% (inactive)"}, {"smiles": "C[C@]12CCC(=O)C(O)=C1CC[C@@H]1[C@@H]2CC[C@]2(C)C(=O)CC[C@@H]12", "outcome": "inactive"}, {"smiles": "CCN(C(C)=O)c1cccc(-c2ccnc3c(C#N)cnn23)c1", "activity change, negative = inhibition": "8.52% (inactive)"}, {"smiles": "CC[N+](CC)(CC)CC", "activity change, negative = inhibition": "-29.9% (inactive)"}, {"smiles": "O=C1CC[C@@]2(O)[C@H]3Cc4ccc(O)c5c4[C@@]2(CCN3CC2CC2)[C@H]1O5", "activity change, negative = inhibition": "242% (inactive)"}, {"smiles": "C=C(C)[C@H]1Cc2c(ccc3c2O[C@@H]2COc4cc(OC)c(OC)cc4[C@@H]2C3=O)O1", "outcome": "inactive"}, {"smiles": "C[C@@H]1[C@@H](CC(C[C@H]2O[C@@H]3O[C@]4(C)CC[C@@H]5[C@H](C)CC[C@@H]([C@H]2C)[C@@]35OO4)C[S+](=O)([O-])c2ccc(COC(=O)N(C)C)cc2)O[C@@H]2O[C@]3(C)CC[C@H]4[C@H](C)CC[C@@H]1[C@@]24OO3", "note": "(stereo not given in full)", "activity change, negative = inhibition": "64.9% (inactive)"}, {"smiles": "Cc1cccc(C)c1NC(=O)CN1CCCC1=O", "outcome": "inactive"}, {"smiles": "C[C@H]1O[C@@H](O[C@H]2[C@@H](O)C[C@H](O[C@H]3[C@@H](O)C[C@H](O[C@H]4CC[C@@]5(C)[C@H](CC[C@@H]6[C@@H]5CC[C@]5(C)[C@@H](C7=CC(=O)OC7)CC[C@]65O)C4)O[C@@H]3C)O[C@@H]2C)C[C@H](O)[C@@H]1O", "activity change, negative = inhibition": "51% (inactive)"}, {"smiles": "CC(C)=CC1C(C(=O)OCc2cccc(Oc3ccccc3)c2)C1(C)C", "note": "(stereo not given)", "activity change, negative = inhibition": "-23.1% (inactive)"}, {"smiles": "CCCC(C)(COC(N)=O)COC(=O)NC(C)C", "note": "(stereo not given)", "outcome": "inactive"}, {"smiles": "COc1ccccc1N1CCNCC1", "activity change, negative = inhibition": "-24.7% (inactive)"}, {"smiles": "CC(O)(CS(=O)(=O)c1ccc(F)cc1)C(=O)Nc1ccc(C#N)c(C(F)(F)F)c1", "note": "(stereo not given)", "activity change, negative = inhibition": "82.6% (inactive)"}, {"smiles": "CC(C)=CCOc1c2occc2cc2ccc(=O)oc12", "outcome": "inactive"}, {"smiles": "CC(C)(C)NCC(O)c1cc(Cl)c(N)c(Cl)c1", "note": "(stereo not given)", "activity change, negative = inhibition": "8.36% (inactive)"}, {"smiles": "Oc1ccc(Cl)cc1Cc1ccccc1", "outcome": "inactive"}, {"smiles": "O=c1oc2ccccc2c(O)c1C(CC(O)c1ccc(-c2ccc(Br)cc2)cc1)c1ccccc1", "note": "(stereo not given)", "activity change, negative = inhibition": "2.3% (inactive)"}, {"smiles": "CC[C@@H](CO)NC(=O)[C@@H]1C=C2c3cccc4c3c(cn4C)C[C@H]2N(C)C1", "outcome": "inactive"}, {"smiles": "C#CCN(C)[C@H](C)Cc1ccccc1", "outcome": "inactive"}, {"smiles": "O=C(NC(O)C(Cl)(Cl)Cl)NC(O)C(Cl)(Cl)Cl", "note": "(stereo not given)", "activity change, negative = inhibition": "-21.8% (inactive)"}, {"smiles": "CC1=C2C[C@@H]3[C@@H](CC=C4C[C@@H](O)CC[C@@]43C)[C@@H]2CC[C@]12O[C@H]1C[C@H](C)CN[C@H]1[C@H]2C", "activity change, negative = inhibition": "0% (inactive)"}, {"smiles": "C[C@@H]1[C@@H](C(=O)C[C@H]2O[C@@H]3O[C@]4(C)CC[C@@H]5[C@H](C)CC[C@@H]([C@H]2C)[C@@]35OO4)O[C@@H]2O[C@]3(C)CC[C@H]4[C@H](C)CC[C@@H]1[C@@]24OO3", "activity change, negative = inhibition": "51.4% (inactive)"}, {"smiles": "CC(C)(C)CC(C)(C)c1ccc(O)cc1", "activity change, negative = inhibition": "3.22% (inactive)"}, {"smiles": "N[C@@H](Cc1ccc(N(CCCl)CCCl)cc1)C(=O)O", "outcome": "inactive"}, {"smiles": "CN1C(=S)CN=C(c2ccccc2)c2cc(Cl)ccc21", "activity change, negative = inhibition": "19.7% (inactive)"}, {"smiles": "Cc1ccc(S(=O)(=O)N[C@@H](CCCCN)C(=O)CCl)cc1", "outcome": "inactive"}, {"smiles": "Cn1cc(C2=C(c3cn(C4CCN(Cc5ccccn5)CC4)c4ccccc34)C(=O)NC2=O)c2ccccc21", "activity change, negative = inhibition": "28.6% (inactive)"}, {"smiles": "Oc1cc(Cl)ccc1Oc1ccc(Cl)cc1Cl", "outcome": "inactive"}]}]}
